# Data taken from PubChem BioAssay (NCATS).
# Records with an inconclusive call do not appear. Where a call stands in place of a potency, no number is given. Calls of active or inactive are those of the source. Calls come from the whole dose curve; as a rule, active = well fitted inhibition curve with a large enough effect; inconclusive = small, poorly fitted or top-dose-only effect; inactive = flat fitted curve, though single readings scatter.
# System: PC26
# Experiment: qHTS profiling for inhibitors of Plasmodium falciparum proliferation (AID 504749); note: nearly all actives have a fitted effect of over 60% in size
# Details: P. falciparum in erythrocytes, SYBR Green DNA, 72 h; series mostly up to 28.7 µM
# Method in brief: (§1)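 Readout was DNA-dye fluorescence from lysed cultures, ex 485/em 535 nm. Parasitized red cells had grown 72 h with compound; data scaled between 0.29 uM artemisinin and DMSO wells and corrected using vehicle-only plates.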
# Potency is the fitted concentration of half-maximal effect.
row,Compound,Potency
1,CC(=O)Oc1ccc(C(=C2CCCCC2)c2ccc(OC(C)=O)cc2)cc1,inactive
2,C1CCc2nnnn2CC1,inactive
3,Cc1ccnc(NS(=O)(=O)c2ccc(N)cc2)n1,inactive
4,Nc1cc(Cl)c(NC2=NCCN2)c(Cl)c1,inactive
5,NCCC(O)(P(=O)(O)O)P(=O)(O)O,inactive
6,CC1=C(C(=O)OC(C)C)C(c2cccc([N+](=O)[O-])c2)C(C(=O)OC2CN(C(c3ccccc3)c3ccccc3)C2)=C(N)N1 (configuration not stated),7570 nM (active)
7,COC(=O)[C@H]1[C@H]2C[C@H]3c4[nH]c5ccccc5c4CCN3C[C@H]2CC[C@@H]1O,inactive
8,NCCc1ccn[nH]1,inactive
9,O=C(O)c1cc2cc(Cc3cccnc3)ccc2o1,inactive
10,CCN1CCC[C@H]1CNC(=O)c1c(OC)ccc(Br)c1OC,inactive
11,Nc1ccc(C(=O)Nc2ccccc2N)cc1,inactive
12,N[C@H](CO)C(=O)O,inactive
13,CC(=O)OCC(=O)NCCCOc1cccc(CN2CCCCC2)c1,inactive
14,CC(C)COC(=O)OCN1C(=O)CN(CCN2CC(=O)N(COC(=O)OCC(C)C)C(=O)C2)CC1=O,inactive
15,O=C1CCC(c2ccc(-n3ccnc3)cc2)=NN1,inactive
16,N[C@@H](Cc1cnc[nH]1)C(=O)O,inactive
17,Nc1ccc(C(=O)O)cc1,inactive
18,CC(C)(C)CC(C)(C)c1ccc(O)c(Cc2ccc(Cl)cc2Cl)c1,1510 nM (active)
19,C[C@@H]1C(=O)NC2=Nc3cccc(Cl)c3CN21,inactive
20,C[N+]1(CCCCC[N+]2(C)CCCC2)CCCC1,inactive

# System: PC49
# Experiment: as above
# Details: P. falciparum in erythrocytes, SYBR Green DNA, 72 h; series mostly up to 28.7 µM
# Method in brief: as §1
row,Compound,Potency
1,CC(=O)Oc1ccc(C(=C2CCCCC2)c2ccc(OC(C)=O)cc2)cc1,inactive
2,C1CCc2nnnn2CC1,inactive
3,Cc1ccnc(NS(=O)(=O)c2ccc(N)cc2)n1,inactive
4,CO/N=C1\CN(c2nc3c(cc2F)c(=O)c(C(=O)O)cn3C2CC2)CC1CN (configuration not stated),inactive
5,CC1(C)CCC(NC(=O)[C@@H](N)CCC(=O)O)CC1,inactive
6,Nc1cc(Cl)c(NC2=NCCN2)c(Cl)c1,inactive
7,NCCC(O)(P(=O)(O)O)P(=O)(O)O,inactive
8,NCCc1ccn[nH]1,inactive
9,O=C(O)c1cc2cc(Cc3cccnc3)ccc2o1,inactive
10,CCN1CCC[C@H]1CNC(=O)c1c(OC)ccc(Br)c1OC,inactive
11,Nc1ccc(C(=O)Nc2ccccc2N)cc1,inactive
12,N[C@H](CO)C(=O)O,inactive
13,CC(=O)OCC(=O)NCCCOc1cccc(CN2CCCCC2)c1,inactive
14,CC(C)COC(=O)OCN1C(=O)CN(CCN2CC(=O)N(COC(=O)OCC(C)C)C(=O)C2)CC1=O,inactive
15,O=C1CCC(c2ccc(-n3ccnc3)cc2)=NN1,inactive
16,N[C@@H](Cc1cnc[nH]1)C(=O)O,inactive
17,Nc1ccc(C(=O)O)cc1,inactive
18,CCCCC1=NC2(CCCC2)C(=O)N1Cc1ccc(-c2ccccc2-c2nn[nH]n2)cc1,inactive
19,CC(C)(C)CC(C)(C)c1ccc(O)c(Cc2ccc(Cl)cc2Cl)c1,1780 nM (active)
20,C[C@@H]1C(=O)NC2=Nc3cccc(Cl)c3CN21,inactive
21,CCOC(=O)/C=C(C)/C=C/C=C(C)/C=C/c1c(C)cc(OC)c(C)c1C,inactive
22,C[N+]1(CCCCC[N+]2(C)CCCC2)CCCC1,inactive
